Measurements taken from the supplement of paper PMC12067926.
Unmarked numbers belong to inactive results.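 Rule for the calls: active = growth AUC significantly below the DMSO wells by Dunnett test; inactive = the rest.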

How the values were obtained:
Experiment in all cases: relative growth (AUC of 72 h growth curve relative to DMSO control, dAUC) (ratio); higher = more growth (less inhibition), active = hit call of the paper
Conditions in all cases: 20 µM
[1] = test system: Aeromonas 1 (Aeromonas sp. AE235)
How it was run: (§1)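 Relative growth (dAUC) is the spline-integrated area under the growth curve divided by the mean of the DMSO-only control wells. Cultures were isolates from Icelandic stream sediments and Silwood Park soil, plus whole sediment communities, grown to carrying capacity in Luria–Bertani medium and diluted 1:100 into 96-well plates containing each chemical at 20 µM (1% DMSO). A600 was read hourly for 72 h on a plate reader, with brief shaking before each read, and values were averaged over three biological replicates.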

[2] = test system: Aeromonas 2 (Aeromonas sobria)
How it was run: as §1

[3] = test system: Aeromonas 3 (Aeromonas popoffii)
How it was run: as §1

[4] = test system: Argrobacterium 1 (Agrobacterium sp.)
How it was run: as §1

[5] = test system: Arthrobacter 1 (Arthrobacter humicola)
How it was run: as §1

[6] = test system: Arthrobacter 2 (Arthrobacter humicola)
How it was run: as §1

[7] = test system: Arthrobacter 3 (Arthrobacter sp.)
How it was run: as §1

Community 10 = test system: Community 10
How it was run: as §1

Community 4 = test system: Community 4
How it was run: as §1

Community 6 = test system: Community 6
How it was run: as §1

Community 7 = test system: Community 7
How it was run: as §1

Community 8 = test system: Community 8
How it was run: as §1

Community 9 = test system: Community 9
How it was run: as §1

[8] = test system: Flavobacterium 1 (Flavobacterium glaciei)
How it was run: as §1

[9] = test system: Flavobacterium 2 (Flavobacterium succinicans)
How it was run: as §1

[10] = test system: Hymenobacter 1 (Hymenobacter glaciei)
How it was run: as §1

[11] = test system: Microbacterium 1 (Microbacterium arborescens)
How it was run: as §1

[12] = test system: Neobacillus 1 (Neobacillus soli)
How it was run: as §1

[13] = test system: Oryzobacter 1 (Oryzobacter terrae)
How it was run: as §1

[14] = test system: Paenibacillus 1 (Paenibacillus castaneae)
How it was run: as §1

CCc1nn(C)c(C(=O)NCc2ccc(Oc3ccc(C)cc3)cc2)c1Cl
relative growth [1]: 1.03 | relative growth [2]: 1.06 | relative growth [3]: 1.05 | relative growth [4]: 1.02 | relative growth [5]: 1.04 | relative growth [6]: 0.892 | relative growth [7]: 1.02 | relative growth (Community 10): 0.804 | relative growth (Community 4): 0.865 | relative growth (Community 6): 0.897 | relative growth (Community 7): 1.02 | relative growth (Community 8): 1.03 | relative growth (Community 9): 0.885 | relative growth [8]: 1 | relative growth [9]: 1.04 | relative growth [10]: 0.992 | relative growth [11]: 1.02 | relative growth [12]: 1.05 | relative growth [13]: 0.988 | relative growth [14]: 1

Cc1c(COC(=O)[C@@H]2[C@H](/C=C(\Cl)C(F)(F)F)C2(C)C)cccc1-c1ccccc1 (racemic)
relative growth [1]: 0.988 | relative growth [2]: 0.992 | relative growth [3]: 1.05 | relative growth [4]: 1.06 | relative growth [5]: 1.17 | relative growth [6]: 0.833 | relative growth [7]: 0.786 | relative growth (Community 10): 0.993 | relative growth (Community 4): 0.998 | relative growth (Community 6): 1.05 | relative growth (Community 7): 1.06 | relative growth (Community 8): 1.1 | relative growth (Community 9): 0.947 | relative growth [8]: 0.869 | relative growth [9]: 1 | relative growth [10]: 1.06 | relative growth [11]: 1.05 | relative growth [12]: 0.943 | relative growth [13]: 1.07 | relative growth [14]: 0.975

Cc1cc(C2CC2)nc(Nc2ccccc2)n1
relative growth [1]: 1.01 | relative growth [2]: 0.948 | relative growth [3]: 1.05 | relative growth [4]: 0.93 | relative growth [5]: 0.989 | relative growth [6]: 0.898 | relative growth [7]: 0.542 (active) | relative growth (Community 10): 0.995 | relative growth (Community 4): 0.978 | relative growth (Community 6): 1 | relative growth (Community 7): 0.89 | relative growth (Community 8): 1.05 | relative growth (Community 9): 0.939 | relative growth [8]: 0.951 | relative growth [9]: 0.86 | relative growth [10]: 1.1 | relative growth [11]: 1.05 | relative growth [12]: 0.946 | relative growth [13]: 1.04 | relative growth [14]: 0.619 (active)

COCC(C)N(C(=O)CCl)c1c(C)csc1C (centres undefined)
relative growth [1]: 0.991 | relative growth [2]: 0.984 | relative growth [3]: 0.964 | relative growth [4]: 1.02 | relative growth [5]: 0.907 | relative growth [6]: 0.814 | relative growth [7]: 1.05 | relative growth (Community 10): 0.97 | relative growth (Community 4): 0.913 | relative growth (Community 6): 0.975 | relative growth (Community 7): 0.996 | relative growth (Community 8): 1.01 | relative growth (Community 9): 1.01 | relative growth [8]: 0.948 | relative growth [9]: 1.01 | relative growth [10]: 0.962 | relative growth [11]: 1.04 | relative growth [12]: 0.98 | relative growth [13]: 0.982 | relative growth [14]: 0.961

CC1(C(=O)Nc2ccc(O)c(Cl)c2Cl)CCCCC1
relative growth [1]: 0.972 | relative growth [2]: 0.983 | relative growth [3]: 0.993 | relative growth [4]: 0.983 | relative growth [5]: 0.846 | relative growth [6]: 1.02 | relative growth [7]: 0.984 | relative growth (Community 10): 0.827 | relative growth (Community 4): 0.977 | relative growth (Community 6): 0.984 | relative growth (Community 7): 1 | relative growth (Community 8): 0.942 | relative growth (Community 9): 1.1 | relative growth [8]: 0.982 | relative growth [9]: 0.979 | relative growth [10]: 0.654 (active) | relative growth [11]: 0.995 | relative growth [12]: 0.99 | relative growth [13]: 1.04 | relative growth [14]: 0.954

CCCC1COC(Cn2cncn2)(c2ccc(Cl)cc2Cl)O1 (centres undefined)
relative growth [1]: 0.966 | relative growth [2]: 0.949 | relative growth [3]: 0.971 | relative growth [4]: 0.999 | relative growth [5]: 0.991 | relative growth [6]: 0.797 | relative growth [7]: 0.751 | relative growth (Community 10): 0.868 | relative growth (Community 4): 0.89 | relative growth (Community 6): 0.917 | relative growth (Community 7): 1.08 | relative growth (Community 8): 1 | relative growth (Community 9): 0.862 | relative growth [8]: 0.937 | relative growth [9]: 0.856 | relative growth [10]: 0.937 | relative growth [11]: 1.01 | relative growth [12]: 0.88 | relative growth [13]: 1.1 | relative growth [14]: 0.935

CCOP(=S)(OCC)Oc1cc(C)nc(C(C)C)n1
relative growth [1]: 0.987 | relative growth [2]: 0.964 | relative growth [3]: 0.98 | relative growth [4]: 1.16 | relative growth [5]: 0.981 | relative growth [6]: 0.834 | relative growth [7]: 0.888 | relative growth (Community 10): 0.743 | relative growth (Community 4): 0.904 | relative growth (Community 6): 0.958 | relative growth (Community 7): 1.1 | relative growth (Community 8): 0.976 | relative growth (Community 9): 0.912 | relative growth [8]: 0.913 | relative growth [9]: 0.909 | relative growth [10]: 0.975 | relative growth [11]: 0.969 | relative growth [12]: 0.943 | relative growth [13]: 1.09 | relative growth [14]: 0.922

CCOCn1c(-c2ccc(Cl)cc2)c(C#N)c(Br)c1C(F)(F)F
relative growth [1]: 0.988 | relative growth [2]: 0.989 | relative growth [3]: 1.01 | relative growth [4]: 0.978 | relative growth [5]: 1.14 | relative growth [6]: 0.829 | relative growth [7]: 0.987 | relative growth (Community 10): 0.934 | relative growth (Community 4): 1.07 | relative growth (Community 6): 0.99 | relative growth (Community 7): 1.06 | relative growth (Community 8): 1.05 | relative growth (Community 9): 1.03 | relative growth [8]: 1.03 | relative growth [9]: 0.988 | relative growth [10]: 0.993 | relative growth [11]: 0.996 | relative growth [12]: 0.979 | relative growth [13]: 1 | relative growth [14]: 0.978

CCCCCCCCCCCCNC(=N)N
relative growth [1]: 0.94 | relative growth [2]: 0.928 | relative growth [3]: 0.97 | relative growth [4]: 0.233 (active) | relative growth [5]: 0.0065 (active) | relative growth [6]: 0.00389 (active) | relative growth [7]: 0.0063 (active) | relative growth (Community 4): 0.501 (active) | relative growth (Community 6): 0.407 (active) | relative growth (Community 7): 0.993 | relative growth (Community 8): 0.788 | relative growth (Community 9): 0.294 (active) | relative growth [8]: 0.00294 (active) | relative growth [9]: 0.832 | relative growth [10]: 0.00418 (active) | relative growth [11]: 0.881 | relative growth [12]: 0.98 | relative growth [13]: 0.00315 (active) | relative growth [14]: 0.893

CCOCN(C(=O)CCl)c1c(C)cccc1CC
relative growth [1]: 0.953 | relative growth [2]: 0.938 | relative growth [3]: 0.964 | relative growth [4]: 1.02 | relative growth [5]: 0.999 | relative growth [6]: 0.858 | relative growth [7]: 1.02 | relative growth (Community 10): 0.858 | relative growth (Community 4): 0.952 | relative growth (Community 6): 0.921 | relative growth (Community 7): 0.976 | relative growth (Community 8): 1.02 | relative growth (Community 9): 1.06 | relative growth [8]: 1.05 | relative growth [9]: 0.946 | relative growth [10]: 0.969 | relative growth [11]: 1.06 | relative growth [12]: 0.667 (active) | relative growth [13]: 1.04 | relative growth [14]: 0.928

CS(=O)(=O)NC(=O)c1cc(Oc2ccc(C(F)(F)F)cc2Cl)ccc1[N+](=O)[O-]
relative growth [1]: 1.02 | relative growth [2]: 1.02 | relative growth [3]: 1.03 | relative growth [4]: 1.02 | relative growth [5]: 0.905 | relative growth [6]: 1.07 | relative growth [7]: 1.05 | relative growth (Community 10): 1.09 | relative growth (Community 4): 1.02 | relative growth (Community 6): 1.03 | relative growth (Community 7): 1.04 | relative growth (Community 8): 1.05 | relative growth (Community 9): 1.07 | relative growth [8]: 1.06 | relative growth [9]: 1.02 | relative growth [10]: 1.04 | relative growth [11]: 1.03 | relative growth [12]: 1.02 | relative growth [13]: 0.957 | relative growth [14]: 1.03

N#Cc1c[nH]cc1-c1cccc2c1OC(F)(F)O2
relative growth [1]: 0.982 | relative growth [2]: 0.92 | relative growth [3]: 0.986 | relative growth [4]: 0.99 | relative growth [5]: 0.868 | relative growth [6]: 0.824 | relative growth [7]: 0.882 | relative growth (Community 10): 0.855 | relative growth (Community 4): 0.977 | relative growth (Community 6): 0.93 | relative growth (Community 7): 1.12 | relative growth (Community 8): 1.02 | relative growth (Community 9): 0.914 | relative growth [8]: 0.83 | relative growth [9]: 0.856 | relative growth [10]: 0.958 | relative growth [11]: 1.01 | relative growth [12]: 0.915 | relative growth [13]: 1.14 | relative growth [14]: 0.904
